The record followed here is PubChem BioAssay.

For experiment [1], the system named is PRMT1 (protein arginine N-methyltransferase 1). Put plainly: small molecules binding arginine methyltransferase PRMT1 – biochemical, small-molecule microarray, 635 nm fluorescence, primary screen (AID 1088).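 Further: binding of Prmt1 protein to compounds spotted on small-molecule microarray slides.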 As to conditions: higher = more signal.
A short description of experiment [2]: growth effects on S. cerevisiae YJM789 – YJM789 clinical isolate, OD600, 24 h, basal, primary screen (AID 1089).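 Further: growth of clinical yeast isolate S. cerevisiae YJM 789 seeded 1000 cells per well; test concentration not given here.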 As to conditions: higher = more signal, called active from +8 up or from −8 down.
A short description of experiment [3]: S. pombe growth modifiers, basal conditions – strain 972, OD600, 24 h, no modulator, primary screen (AID 1090).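 Further: basal condition with compound alone and no growth modifier present; test concentration not given here.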 As to conditions: S. pombe 972 growth, higher = more signal, called active from +8 up or from −8 down.
A short description of experiment [4]: budding yeast growth modifiers under rapamycin – strain BY4716, OD600, 96 h, primary screen (AID 1091). Further: test concentration not given here. As to conditions: S. cerevisiae BY4716 + rapamycin, higher = more signal, called active from +8 up or from −8 down.
Experiment [5] addresses Torsin-1A-interacting protein 2 (Homo sapiens) (UniProt Q8NFQ8). Put plainly: small molecules binding lysate-expressed LULL1 – cell lysate, human LULL1 lysate, 635/667 nm fluorescence, primary screen (AID 1092).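 Further: probe is lysate of COS7 cells overexpressing human LULL1; score merges per-feature 667 nm fluorescence with signal-to-noise.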 The following applies: small-molecule microarray, hLULL1 lysate binding, 635 nm fluorescence; higher = more signal.
Experiment [6] can be described thus: optical density change of DRC41 E. coli – strain DRC41, OD650, 24 h, E. coli filamentation project, primary screen (AID 1093).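 Further: MC1000 strain lacking acrAB efflux and sulA so SOS filamentation is blocked; test concentration not given here.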 The following applies: E. coli DRC41 growth, higher = more signal, called active from +8 up or from −8 down.
A short description of experiment [7]: probe aLefty2 binding to arrayed compounds – biochemical, biotinylated probe, 635/667 nm fluorescence, primary screen (AID 1094).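 Further: score merges spot fluorescence near 667 nm with spot signal-to-noise ratio.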 As to conditions: small-molecule microarray, higher = more signal.
In experiment [8] the test system is Noggin (protein binding on small-molecule microarray). The experiment in a line: small molecules binding Noggin protein – biochemical, 635/667 nm fluorescence, primary screen (AID 1095).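 Further: score merges 667 nm feature fluorescence with signal to noise over triplicate slides.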 As to conditions: 635 nm fluorescence, higher = more signal.
Experiment [9] deals with Neurogenic locus notch homolog protein 3 (Homo sapiens) (UniProt Q9UM47). The experiment in a line: small molecules binding NOTCH3 protein – biochemical, 635/667 nm fluorescence, primary screen (AID 1096). As to conditions: small-molecule microarray, 635 nm fluorescence, higher = more signal.
Experiment [10] can be described thus: probe aEGFR binding to arrayed compounds – biochemical, biotinylated probe, 635/667 nm fluorescence, primary screen (AID 1097).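 Further: probe is a biotinylated anti-EGFR antibody binding compounds printed on slides; score combines fluorescence near 667 nm and signal to noise of each spot.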 The following applies: small-molecule microarray, higher = more signal.
The subject of experiment [11] is Plasmodium falciparum Sir2 (PF13_0152, Sir2A). The experiment in a line: Plasmodium falciparum Sir2A binding compounds – biochemical, small-molecule microarray, 635 nm fluorescence, primary screen (AID 1098).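 Further: score merges spot fluorescence intensity with its signal-to-noise ratio.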 As to conditions: fluorescence 635 nm, higher = more signal.
Experiment [12] can be described thus: probe aDKK1 binding to arrayed compounds – biochemical, biotinylated probe, 635/667 nm fluorescence, primary screen (AID 1099).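 Further: score merges 667nm spot fluorescence with signal to noise across triplicate slides; reference of the scale not given here.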 The following applies: small-molecule microarray, higher = more signal.
Experiment [13] in a line: probe aCHRDL2 binding to arrayed compounds – biochemical, biotinylated probe, 635/667 nm fluorescence, primary screen (AID 1100). As to conditions: small-molecule microarray, higher = more signal.
Experiment [14] can be described thus: change in splice reporter luminescence, either direction, cell-based, HEK293, spliceosome inhibition project, primary screen (AID 1101).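 Further: HEK293 cells carrying a splicing-competent luciferase reporter gene; test concentration not given here.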 The following applies: HEK293 splicing luciferase reporter, 24 h, higher = more signal, called active from +8 up or from −8 down.
The target of experiment [15] is Fibroblast growth factor 10 (Homo sapiens) (UniProt O15520). The experiment in a line: compounds binding fibroblast growth factor 10 – biochemical, small-molecule microarray, 635 nm fluorescence, primary screen (AID 1102). As to conditions: FGF10 binding, fluorescence 635 nm, higher = more signal.
Experiment [16] relates to glycogen synthase kinase-3 (GSK3A per assay name; protocol says GSK3B). Put plainly: compounds binding glycogen synthase kinase-3 – biochemical, small-molecule microarray, 635 nm fluorescence, GSK3A, primary screen (AID 1103). Further: the record names both GSK3A and GSK3B. The following applies: fluorescence 635 nm, higher = more signal.
The target of experiment [17] is Epidermal growth factor receptor (Homo sapiens) (UniProt P00533). Put plainly: compounds binding epidermal growth factor receptor – biochemical, small-molecule microarray, 635 nm fluorescence, primary screen (AID 1104).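 Further: score merges 667 nm emission intensity with spot signal to noise over triplicate slides.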 As to conditions: EGFR binding, higher = more signal.
Experiment [18] deals with Follistatin-related protein 3 (Homo sapiens) (UniProt O95633). Put plainly: compounds binding follistatin-related protein 3 – biochemical, small-molecule microarray, 635 nm fluorescence, primary screen (AID 1105).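 Further: score merges emission near 667 nm and signal to noise per printed spot across three slides.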 The following applies: FSTL3 binding, higher = more signal.
Experiment [19] concerns the target Dickkopf-related protein 1 (Homo sapiens) (UniProt O94907). The experiment in a line: small molecules binding DKK1 protein – biochemical, small-molecule microarray, 635 nm fluorescence scan, primary screen (AID 1106).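 Further: score merges emission near 667 nm with signal to noise over three replicate slides.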 As to conditions: higher = more signal.
Experiment [20] has as its system Inhibin beta A chain (activin A). Put plainly: small molecules binding activin A – biochemical, small-molecule microarray, 635 nm fluorescence scan, primary screen (AID 1107).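 Further: mouse activin A protein probed at 4.33 µg/mL on printed slides; score merges bound-protein fluorescence near 667 nm with spot signal-to-noise.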 The following applies: INHBA, higher = more signal.

Calls of active or inactive are those of the source.

Follistatin-related protein 3 (Homo sapiens), sequence (O95633 whole entry, looked up): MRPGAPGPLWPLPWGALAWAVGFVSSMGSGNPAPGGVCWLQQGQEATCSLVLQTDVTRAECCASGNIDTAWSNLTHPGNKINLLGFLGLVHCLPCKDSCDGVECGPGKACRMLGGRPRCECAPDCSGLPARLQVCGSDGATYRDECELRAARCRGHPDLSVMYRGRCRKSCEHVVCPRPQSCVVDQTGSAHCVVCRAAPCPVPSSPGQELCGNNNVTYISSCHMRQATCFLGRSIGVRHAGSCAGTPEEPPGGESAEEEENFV
Fibroblast growth factor 10 (Homo sapiens), sequence (O15520 whole entry, looked up): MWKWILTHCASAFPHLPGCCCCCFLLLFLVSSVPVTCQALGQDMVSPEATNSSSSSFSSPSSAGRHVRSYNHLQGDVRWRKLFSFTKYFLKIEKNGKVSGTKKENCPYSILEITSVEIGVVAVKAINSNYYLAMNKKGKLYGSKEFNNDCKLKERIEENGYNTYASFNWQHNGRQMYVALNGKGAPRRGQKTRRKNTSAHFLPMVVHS
Epidermal growth factor receptor (Homo sapiens), sequence (P00533 whole entry, looked up): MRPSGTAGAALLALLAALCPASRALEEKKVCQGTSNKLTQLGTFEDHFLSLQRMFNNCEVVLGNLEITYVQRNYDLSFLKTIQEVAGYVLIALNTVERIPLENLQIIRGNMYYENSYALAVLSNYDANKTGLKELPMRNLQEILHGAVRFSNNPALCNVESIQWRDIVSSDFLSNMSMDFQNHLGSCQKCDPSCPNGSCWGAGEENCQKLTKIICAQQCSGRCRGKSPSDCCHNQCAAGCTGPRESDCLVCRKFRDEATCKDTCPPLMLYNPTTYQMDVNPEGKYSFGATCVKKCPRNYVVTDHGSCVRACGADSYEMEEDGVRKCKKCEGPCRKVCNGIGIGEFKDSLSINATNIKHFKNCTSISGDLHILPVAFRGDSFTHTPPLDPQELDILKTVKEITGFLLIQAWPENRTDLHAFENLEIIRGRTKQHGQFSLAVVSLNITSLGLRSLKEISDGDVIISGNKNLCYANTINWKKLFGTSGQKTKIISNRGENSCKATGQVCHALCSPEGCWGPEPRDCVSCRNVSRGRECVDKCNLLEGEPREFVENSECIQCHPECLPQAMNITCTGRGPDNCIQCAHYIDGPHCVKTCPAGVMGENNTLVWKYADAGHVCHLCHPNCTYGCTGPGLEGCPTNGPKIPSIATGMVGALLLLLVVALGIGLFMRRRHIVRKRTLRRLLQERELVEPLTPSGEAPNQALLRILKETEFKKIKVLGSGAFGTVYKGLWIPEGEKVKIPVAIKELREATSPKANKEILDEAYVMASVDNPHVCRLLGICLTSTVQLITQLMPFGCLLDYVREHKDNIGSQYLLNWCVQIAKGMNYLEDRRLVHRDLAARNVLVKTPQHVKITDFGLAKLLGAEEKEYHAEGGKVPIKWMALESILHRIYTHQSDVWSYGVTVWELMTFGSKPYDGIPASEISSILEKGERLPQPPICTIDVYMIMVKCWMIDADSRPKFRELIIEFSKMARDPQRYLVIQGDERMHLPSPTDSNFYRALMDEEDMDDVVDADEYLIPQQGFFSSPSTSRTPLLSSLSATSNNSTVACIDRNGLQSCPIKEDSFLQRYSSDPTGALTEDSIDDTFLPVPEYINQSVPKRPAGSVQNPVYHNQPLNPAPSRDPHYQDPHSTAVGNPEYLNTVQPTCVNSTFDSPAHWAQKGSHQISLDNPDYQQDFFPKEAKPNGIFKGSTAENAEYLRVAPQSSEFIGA
Neurogenic locus notch homolog protein 3 (Homo sapiens), sequence (Q9UM47 whole entry, looked up): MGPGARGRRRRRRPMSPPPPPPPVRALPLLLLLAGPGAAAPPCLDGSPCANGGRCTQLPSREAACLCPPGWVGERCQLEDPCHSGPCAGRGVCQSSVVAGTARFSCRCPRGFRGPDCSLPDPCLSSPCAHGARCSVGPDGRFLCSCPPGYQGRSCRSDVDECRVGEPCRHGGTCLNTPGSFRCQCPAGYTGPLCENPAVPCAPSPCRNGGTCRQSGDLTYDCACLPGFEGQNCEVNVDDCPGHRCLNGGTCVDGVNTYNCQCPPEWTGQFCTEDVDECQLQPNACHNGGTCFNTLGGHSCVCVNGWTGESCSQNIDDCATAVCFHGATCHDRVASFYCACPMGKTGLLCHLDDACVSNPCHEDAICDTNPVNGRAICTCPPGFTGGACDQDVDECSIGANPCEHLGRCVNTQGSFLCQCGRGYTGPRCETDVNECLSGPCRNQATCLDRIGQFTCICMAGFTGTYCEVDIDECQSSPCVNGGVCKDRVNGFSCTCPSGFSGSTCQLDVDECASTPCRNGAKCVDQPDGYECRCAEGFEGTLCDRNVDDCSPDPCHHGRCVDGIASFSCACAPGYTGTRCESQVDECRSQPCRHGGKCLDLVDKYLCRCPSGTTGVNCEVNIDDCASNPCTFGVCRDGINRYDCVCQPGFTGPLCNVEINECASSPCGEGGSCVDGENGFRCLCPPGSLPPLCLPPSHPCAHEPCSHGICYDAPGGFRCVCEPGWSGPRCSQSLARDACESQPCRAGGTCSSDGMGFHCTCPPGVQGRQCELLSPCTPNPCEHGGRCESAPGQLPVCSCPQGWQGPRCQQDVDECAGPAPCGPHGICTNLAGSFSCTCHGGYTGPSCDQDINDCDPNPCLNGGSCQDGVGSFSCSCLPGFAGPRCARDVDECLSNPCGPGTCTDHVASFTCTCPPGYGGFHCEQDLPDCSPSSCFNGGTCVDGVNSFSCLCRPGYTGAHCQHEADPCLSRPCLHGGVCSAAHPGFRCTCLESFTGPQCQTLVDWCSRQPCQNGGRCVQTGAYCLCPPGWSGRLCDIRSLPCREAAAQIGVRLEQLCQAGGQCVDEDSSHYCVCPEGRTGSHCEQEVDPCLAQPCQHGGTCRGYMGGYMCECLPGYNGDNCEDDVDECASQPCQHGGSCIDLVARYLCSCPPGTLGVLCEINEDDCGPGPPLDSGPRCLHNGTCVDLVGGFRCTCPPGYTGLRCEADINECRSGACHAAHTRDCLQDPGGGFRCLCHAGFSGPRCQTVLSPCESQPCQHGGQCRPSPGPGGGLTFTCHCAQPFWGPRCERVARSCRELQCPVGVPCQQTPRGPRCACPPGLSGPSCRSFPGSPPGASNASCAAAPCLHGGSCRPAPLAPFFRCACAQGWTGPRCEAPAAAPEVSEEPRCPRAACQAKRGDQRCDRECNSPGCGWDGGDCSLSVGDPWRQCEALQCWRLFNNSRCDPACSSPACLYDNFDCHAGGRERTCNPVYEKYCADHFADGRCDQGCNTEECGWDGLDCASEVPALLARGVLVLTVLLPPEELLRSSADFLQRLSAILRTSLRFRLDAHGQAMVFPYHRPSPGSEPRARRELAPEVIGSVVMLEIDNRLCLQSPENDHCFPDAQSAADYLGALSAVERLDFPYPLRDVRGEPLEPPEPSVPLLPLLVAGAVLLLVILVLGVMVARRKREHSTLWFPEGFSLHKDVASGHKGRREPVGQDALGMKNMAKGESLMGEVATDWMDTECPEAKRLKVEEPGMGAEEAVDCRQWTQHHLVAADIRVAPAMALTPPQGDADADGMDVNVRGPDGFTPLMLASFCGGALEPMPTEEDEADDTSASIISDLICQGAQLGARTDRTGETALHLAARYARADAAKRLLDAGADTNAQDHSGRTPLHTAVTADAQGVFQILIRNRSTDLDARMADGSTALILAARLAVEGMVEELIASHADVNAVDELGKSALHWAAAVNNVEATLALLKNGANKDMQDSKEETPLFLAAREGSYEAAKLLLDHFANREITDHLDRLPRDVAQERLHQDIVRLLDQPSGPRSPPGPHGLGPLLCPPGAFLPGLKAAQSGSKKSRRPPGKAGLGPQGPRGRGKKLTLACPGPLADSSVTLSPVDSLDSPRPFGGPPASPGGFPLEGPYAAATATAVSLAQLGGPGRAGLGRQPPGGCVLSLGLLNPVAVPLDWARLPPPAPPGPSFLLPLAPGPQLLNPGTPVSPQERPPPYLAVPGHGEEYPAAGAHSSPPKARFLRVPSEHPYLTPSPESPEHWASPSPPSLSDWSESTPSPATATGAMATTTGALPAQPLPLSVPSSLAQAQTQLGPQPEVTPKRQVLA
Dickkopf-related protein 1 (Homo sapiens), sequence (O94907 whole entry, looked up): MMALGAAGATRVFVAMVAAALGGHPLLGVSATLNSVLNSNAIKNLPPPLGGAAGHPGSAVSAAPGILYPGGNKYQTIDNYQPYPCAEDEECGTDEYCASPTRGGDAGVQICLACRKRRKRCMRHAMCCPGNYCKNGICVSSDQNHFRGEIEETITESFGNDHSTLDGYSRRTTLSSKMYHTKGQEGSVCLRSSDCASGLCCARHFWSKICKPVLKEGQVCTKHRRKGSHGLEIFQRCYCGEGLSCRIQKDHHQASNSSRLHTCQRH
Torsin-1A-interacting protein 2 (Homo sapiens), sequence (Q8NFQ8 whole entry, looked up): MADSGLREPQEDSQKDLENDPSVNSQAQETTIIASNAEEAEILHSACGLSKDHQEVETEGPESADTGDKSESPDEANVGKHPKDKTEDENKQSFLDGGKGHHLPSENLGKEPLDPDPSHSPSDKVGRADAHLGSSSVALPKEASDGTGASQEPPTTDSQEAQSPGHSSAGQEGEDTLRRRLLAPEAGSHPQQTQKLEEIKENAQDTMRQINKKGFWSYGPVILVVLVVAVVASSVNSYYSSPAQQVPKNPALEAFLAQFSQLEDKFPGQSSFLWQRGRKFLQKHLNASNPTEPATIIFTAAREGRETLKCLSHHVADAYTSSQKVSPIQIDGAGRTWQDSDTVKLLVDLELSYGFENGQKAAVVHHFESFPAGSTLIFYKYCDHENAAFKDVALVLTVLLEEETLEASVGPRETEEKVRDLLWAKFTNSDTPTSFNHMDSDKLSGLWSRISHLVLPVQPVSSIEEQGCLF

For the compound `CCOC(=O)[C@H](Cc1ccccc1)NC(=O)CCC1CC(OC(=O)NCCc2ccc(F)cc2)CC2(CCCC(COC(=O)NCCCN3CCCC3=O)O2)O1` (stereo not given in full), the composite z-score in experiment [1] was 1.37; in experiment [5], 2; in [7], -0.0986; in [8], 0.373; in experiment [9], 1.14; in experiment [10] it was 0.006. Besides, the composite z-score in experiment [11] was 0.844; in experiment [12], -0.257; in [13] it was -0.802; in experiment [15], 0.767; in [16], 0.843; in experiment [17] it was 0.478. The results for the composite z-score in experiment [18], in [19] and in experiment [20] were 0.69, 0.493 and -0.103, respectively. In addition, the z-score in experiment [2] is -1.68 (inactive); in experiment [3], -0.574 (inactive); in experiment [4] it was 0.674 (inactive); in experiment [6], -0.806 (inactive); in experiment [14], -1.79 (inactive).
As for `Cn1c(=O)n2n(c1=O)[C@H]1[C@H](O)[C@@H]3O[C@@H]3C(=NOCc3ccccc3)[C@H]1CC2`, the composite z-score in [1] is 0.241; in experiment [5], 2.31; in experiment [7], -0.185; in [8] it was -0.173; in experiment [9] it was 0.525; in experiment [10] it was -0.118. The composite z-score in experiment [11] was 0.421; in [12] it was -0.263; in [13], -0.374; in experiment [15], -0.414; in experiment [16], -0.046; in experiment [17], -0.0492. Besides, the composite z-score is -0.136 in experiment [18], -0.0857 in experiment [19] and -0.241 in experiment [20]. For the same compound, the z-score in experiment [2] was 0.409 (inactive); in [3], -0.41 (inactive); in experiment [4], -0.115 (inactive); in experiment [6], 0.703 (inactive); in experiment [14], 2.48 (inactive).
For the compound `C#CCCCON=C1C[C@@H](O)[C@@H](O)[C@@H]2[C@@H]3C(=O)N(C(C)(C)C)C(=O)[C@@H]3CC[C@H]12`, the composite z-score in experiment [1] was -0.872; in experiment [5] it was -0.0077; in experiment [7], 0.599; in experiment [8], -0.532; in experiment [9], -0.326; in [10], 0.113. Besides, the composite z-score in experiment [11] is 0.115; in [12], 0.765; in [13], 1.24; in [15], -0.165; in [16] it was -0.656; in experiment [17] it was -0.0084. Further, the composite z-score was -0.866 in [18], -0.996 in experiment [19] and 0.615 in experiment [20]. Further, the z-score was -0.234 (inactive) in experiment [2]; -0.401 (inactive) in experiment [3]; -0.0894 (inactive) in experiment [4]; 0.216 (inactive) in [6]; 0.233 (inactive) in [14].
On to `COC(=O)C1=C(C)N(Cc2ccccc2)[C@]23O[C@](C(=O)OC)(C(=O)N2[C@@H]1c1ccccc1)C(C(=O)OC)=C3C(=O)OC`, for which the composite z-score was 1.36 in experiment [1]; 1.31 in experiment [5]; -0.0228 in experiment [7]; 0.551 in [8]; 1.12 in experiment [9]; 0.0478 in experiment [10]. In addition, the composite z-score is 1.16 in experiment [11]; -0.389 in experiment [12]; -0.562 in experiment [13]; 1.24 in experiment [15]; 1.06 in [16]; 0.7 in experiment [17]. Further, the composite z-score in experiment [18] was 0.84; in [19], 0.757; in [20] it was 0.226. The z-score is -1.68 (inactive) in experiment [2]; -2.66 (inactive) in experiment [3]; -1.85 (inactive) in experiment [4]; 0.521 (inactive) in [6]; -2.35 (inactive) in experiment [14].
With `O=C1C[C@@H](O)[C@@H](O)[C@@H]2[C@@H]3C(=O)N(c4cccc(Oc5ccccc5)c4)C(=O)[C@@H]3CC[C@H]12`, the composite z-score in experiment [1] was -0.129; in experiment [5], 0.685; in experiment [7], -0.156; in [8], 0.292; in experiment [9], 1.02; in experiment [10] it was -0.145. In addition, the composite z-score in [11] is 0.326; in [12], -0.18; in experiment [13], -0.709; in experiment [15], 0.595; in experiment [16], 0.572; in experiment [17], 0.573. Besides, the composite z-score is 0.814 in experiment [18], 0.846 in experiment [19] and -0.173 in [20]. Further, the z-score in experiment [2] was 0.157 (inactive); in experiment [3], 0.462 (inactive); in experiment [4] it was 0.469 (inactive); in [6] it was 0.378 (inactive); in [14] it was 0.218 (inactive).
